G9a inh: qHTS Assay for Inhibitors of Histone Lysine Methyltransferase G9a; Potency, µM (top dose mostly 102 µM), for inactives: top-dose activity, negative = inhibition, actives largely listed as inhibitors; G9a H3K9 monomethylation, AlphaScreen, 2 h; 350,000 tested, 8.8% active; Histone-lysine N-methyltransferase EHMT2 (Homo sapiens), Q96KQ7; AID 504332, 2011; also: potency is read from the fitted curve at half-maximal effect; % is scaled to controls: 0 for no effect and ±100 for the full control effect; nearly all actives have a fitted effect of over 75% in size
Target sequence (Q96KQ7 913-1193 limits assumed): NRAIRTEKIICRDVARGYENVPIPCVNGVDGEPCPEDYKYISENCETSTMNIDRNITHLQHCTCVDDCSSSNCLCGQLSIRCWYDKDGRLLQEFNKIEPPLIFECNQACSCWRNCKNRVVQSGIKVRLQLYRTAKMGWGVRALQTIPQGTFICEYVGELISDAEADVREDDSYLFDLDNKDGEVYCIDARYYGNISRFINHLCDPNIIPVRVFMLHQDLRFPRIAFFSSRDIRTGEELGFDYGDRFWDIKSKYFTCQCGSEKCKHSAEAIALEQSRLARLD
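Readings reflect AlphaScreen signal from monomethyl-H3K9 antibody detection. HMT at 20 nM; substrate b-H3K9 500 nM; cofactor SAM 20 uM; 2 h RT reaction; compounds tested as titrations in qHTS with 15 min preincubation.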
BAZ2B inh: qHTS Assay for Inhibitors of BAZ2B; AlphaScreen BAZ2B-H3K14Ac peptide displacement; Potency, µM (top dose mostly 114 µM), for inactives: at the top dose activity change, negative = inhibition, actives largely listed as inhibitors; AID 504333, 2011; 360,000 tested, 4.4% active; also: potency is read from the fitted curve at half-maximal effect; % is scaled to controls: 0 for no effect and ±100 for the full control effect; nearly all actives have a fitted effect of over 60% in size
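Inhibition is scored as reduced AlphaScreen emission. The BAZ2B/b-H3(5-23)K14Ac complex (50 nM each) in PBS pH 7.4, 0.01% Tween-20 meets compound (up to 110 uM) for 30 min at RT before bead addition.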
JMJD2A Tudor inh: qHTS Assay for Inhibitors of JMJD2A-Tudor Domain. Lysine-specific demethylase 4A (Homo sapiens), O75164. AID 504339, 2011. Potency, µM (highest dose often 114 µM), without a hit: at the top dose activity change, negative = inhibition, usual class: inhibitors. AlphaScreen JMJD2A-Tudor / H3K4me3 peptide binding. 390,000 tested, 4.4% active; also: potency is read from the fitted curve at half-maximal effect; % is scaled to controls: 0 for no effect and ±100 for the full control effect; nearly all actives have a fitted effect of over 50% in size
CtBP-E1A blk: qHTS Assay for Inhibitors of the CtBP/E1A Interaction; AlphaScreen GST-E1A/His-CtBP binding, 1536-well; stronger effect = lower value; CtBP / adenovirus E1A interaction (AlphaScreen); activity change, % (test concentration not listed); 340,000 tested, 0.49% active; AID 651724, 2012; in the data active = activity change below about -65%; inconclusive = mostly about -30% to -63%; also: % is scaled to controls: 0 for no effect and ±100 for the full control effect
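Steps: dispense buffer (Tris pH 8.0, NaCl 300 mM, TCEP 1 mM, BSA, Tween 20); add 5X protein mix (GST-E1A, His-CtBP, 125 nM each); pin 23 nL compound; 2 h at 37 °C, dark; add 5X beads (50 ug/mL); 1 h; read.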
Six1-Eya2 inh: qHTS Assay for Inhibitors of the Six1/Eya2 Interaction | AID 651725, 2012 | activity change, % (test concentration not listed) | Homeobox protein SIX1 (Homo sapiens) + Protein phosphatase EYA2 (Homo sapiens), … | 360,000 tested, 0.56% active | AlphaScreen GST-Six1/His-Eya2 binding, biochemical; stronger effect = lower value; in the data active = activity change below about -65%; inconclusive = mostly about -30% to -63%; also: % is scaled to controls: 0 for no effect and ±100 for the full control effect
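Homogeneous AlphaScreen proximity assay pairing GST-Six1 with His-tagged Eya2 (added as 5X mix: 250 nM and 500 nM) in 50 mM Tris pH 8.0, 300 mM NaCl, 1 mM TCEP. Glutathione donor and nickel acceptor beads; 1 h, 37 °C, dark.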
HP1b binding inh: HTS for Inhibitors of HP1-beta Chromodomain Interactions with Methylated Histone Tails; AID 540317, 2011; 390,000 tested, 0.56% active; Potency, µM (highest dose often 114 µM), without a hit: at the top dose activity change, negative = inhibition, most hits filed as inhibitors; AlphaScreen HP1-beta / biotin-H3K9me3 peptide binding; also: potency is read from the fitted curve at half-maximal effect; nearly all actives have a fitted effect of over 70% in size
Target sequence (P83916 whole entry, looked up): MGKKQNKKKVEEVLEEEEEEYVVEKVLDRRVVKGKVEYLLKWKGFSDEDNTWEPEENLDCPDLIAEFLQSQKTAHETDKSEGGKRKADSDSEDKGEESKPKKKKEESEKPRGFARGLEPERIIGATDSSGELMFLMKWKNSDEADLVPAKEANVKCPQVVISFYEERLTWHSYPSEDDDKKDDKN
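Compound inhibition of the preformed complex between 50 nM HP1-beta and 50 nM biotinylated H3K9me3 peptide was read by AlphaScreen. Buffer was PBS pH 7.4 with 0.01% Tween-20. Incubations ran 30 min at room temperature, with 10 ug/mL donor/acceptor beads.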
* hit, by the source's call; ? = inconclusive; . = no result shown; ! = a repeat was not active; [ ] = dose if it differs, or a comment. The list is not random: actives were taken first. Their share in the collection is about 10%. Unless noted, calls follow the shape of the dose curve; as a rule, active = well fitted inhibition curve with a large enough effect; inconclusive = small, poorly fitted or top-dose-only effect; inactive = no such curve, though single readings can be large or run the other way.

SMILES	G9a inh	BAZ2B inh	JMJD2A Tudor inh	CtBP-E1A blk	Six1-Eya2 inh	HP1b binding inh
CC[C@H](C)[C@@H]1NC(=O)c2cc([N+](=O)[O-])cc(F)c2NCCCC[C@@H](C(N)=O)NC(=O)[C@H](CCCCN)NC1=O	?	-7.1%	-31.0%	.	1.8	3.9%
CCOc1cc(/C=C/C(=O)c2ccc(OC)c(CN3CCOCC3)c2)cc(Br)c1O	44.7µM*	?	?	-2.7	4.3	-37.4%
COc1ccc(N2CCN(C(=O)c3cccc(NC(=O)c4nsc5ccccc45)c3)CC2)cc1	10µM*	7.94µM*	?	.	.	?
CC(=O)Nc1ccc(NC(=O)C/C(C)=N/NC(=O)C(=O)N2CCCC2)cc1	35.5µM*	-32.1%	-20.0%	3.1	5.5	39.9%
COc1ccc(OCc2cccc(C(=O)Nc3ccc(CN4CCCCC4)cc3)c2)cc1	?	?	?	-8.8	-16.1	-20.5%
Cc1cc(C2CCCCC2)n(O)c(=O)c1	4.9%[59 µM]	79.4µM*	?	?	-0.5	24.9%
Cc1ccc(C(=O)N(CCCN(C)C)c2nc3ccc(Cl)cc3s2)cc1C	70.8µM*	.	?	-22.5	-24.9	-10.8%
CCOc1ccc(C(=S)N2CCCC2)cc1OCC	10µM*	5.6%	-5.9%	.	-3.6	-9.7%
Cc1cc(C(=O)COC(=O)c2ccc(Cl)c(S(N)(=O)=O)c2)c(C)n1C1CC1	50.1µM*	?	?	-13.1	-11.3	?
CC(C)CN1CN(Cc2ccco2)CNC1=S	2.6%	-1.6%	-6.0%	-2.8	-0.8	39.9%
O=c1[nH]c(=S)c2[nH]cnc2[nH]1	.	.	-10.8%[57.1 µM]	.	.	3.9%[57 µM]
O=C(NNC(=S)Nc1ccc(Br)cc1)c1ccccc1	-24.9%	-16.9%	-24.2%	3.2	-3.8	17.3%
CNCCN(C)c1nc(-c2cccs2)nc2ccccc12	.	.	-12.2%	.	.	28.3%
COc1cc2c(cc1NC(=O)c1ccc(C)c([N+](=O)[O-])c1)oc1ccccc12	-1.6%[59 µM]	-2.0%	-4.6%	-22.7	-13.4	-5.3%
O=C(O)c1ccc(/C=N/N2CCN(C3c4ccccc4-c4ccccc43)CC2)cc1	.	44.7µM*	-15.4%[11.4 µM]	-0.1	0.7	-5.1%
Cc1ccc(OCCSc2nnc(-c3cccs3)o2)cc1Cl	41.4%[59 µM]	40.1%	180.5%	.	.	246.3%
Cc1ccc(CNC(=O)CSc2ncn[nH]2)cc1	12.3%[59 µM]	8.8%	-5.4%	4.7	6.1	41.6%
Cc1cc(NO)nc(-c2ccc(Br)cc2)n1	?	.	20µM*	-6.1	-1.8	?
COc1cc(C2C(=O)N(C3CCCC3)CC(=O)N2Cc2ccco2)ccc1OC(C)C (stereo not given)	79.4µM*	-32.4%	-16.5%	-3.3	-0.5	-5.7%
Cc1cc(OCC(=O)OCC(=O)N(C)c2c(N)n(Cc3ccccc3)c(=O)[nH]c2=O)ccc1Cl	6.31µM*	-4.3%	-11.7%	2.7	0.0	44.2%
Cc1cc(C)nc(Nc2nc(C(N)Cc3ccc(Cl)cc3)cs2)n1 (stereo not given)	.	.	.	-23.9	-17.3	.
Cc1ccc(Nc2nc(-c3sc(NC(=O)c4ccco4)nc3C)cs2)cc1	?	?	?	-1.6	-3.6	-15.9%
CCc1nnc(NC(=O)C2CCCN(C(=O)c3ccoc3)C2)s1 (stereo not given)	.	.	-15.6%	.	.	33.7%
COC(CNC(=O)c1ccc(Cn2c(=S)[nH]c3cc4c(cc3c2=O)OCO4)cc1)OC	?	?	22.4µM*	0.2	-1.7	25.5%
COc1ccccc1NC(=O)N1CCOc2ccccc21	-32.2%[59 µM]	-16.5%	-26.6%	.	.	11.9%
SMILES	G9a inh	BAZ2B inh	JMJD2A Tudor inh	CtBP-E1A blk	Six1-Eya2 inh	HP1b binding inh
CCCCN1CC(=O)N2[C@H](c3ccc(Cl)cc3)[C@@H]3C(=O)N(CC)C(=O)[C@@H]3[C@]2(Cc2ccccc2)C1=O	11.1%	-3.9%	-3.6%	27.2	14.5	19.8%
CCn1nnc(C(=O)O)c1C(=O)O	?	?	20µM*	2.3	0.3	-0.3%
O=[N+]([O-])c1ccc(-c2csc3[n+]2CCS3)cc1	35.5µM*	0.8%	-14.1%	0.9	-5.0	16.7%
COC(=O)C1=C[C@@H](C(=O)OC)[C@H]2C3=C(C(=O)[C@@]2(C)NC(=O)c2ccccc2)[C@H](C)C(C(=O)OC)=C(C(=O)OC)[C@@H]3C1	.	.	-5.5%	.	.	20.5%
COc1ccc(/C=C2\SC(N3CCc4ccccc4C3)=NC2=O)cc1OC	12.6µM*	-36.6%	?	-13.6	-13.0	?
CCOC(=O)c1c(NC(=O)CSc2ncn[nH]2)sc(C)c1C	44.7µM*	-12.5%	-23.5%	?	-19.0	-16.6%
O=C(O)c1ccccn1	0.562µM*!	2.82µM*	3.98µM*	-66.0*	?	27.1%
COc1ccc2[nH]c3c(c2c1)CCN1C(=O)C(CC(=O)NC(C)(C)C)C[C@H](C(=O)N2CCCCC2)[C@@]31CCc1ccccc1 (stereo not given in full)	.	.	?	1.8	-1.7	-1.8%
O=C(CN1C(=O)NC2(CCCC2)C1=O)N1CCN(S(=O)(=O)c2cc(Cl)ccc2Cl)CC1	15.7%[12.7 µM]	0.6%	-12.2%	-19.1	-7.2	3.5%
Nc1ncnc2[nH]c(=S)[nH]c12	.	.	3.55µM*	-13.8	-18.4	?
COc1ccc2c(C)cc(SCC(=O)NC3CCCCC3)nc2c1	.	.	-10.3%	-13.2	4.7	21.4%
CCn1cc(CN2CCc3c([nH]c4ccccc34)C2c2cccc(OC)c2)c(C)n1 (stereo not given)	.	79.4µM*	?	-12.3	-8.3	-20.6%
Cc1[nH][nH]c(=O)c1C(c1ccc(Br)cc1)c1c(C)[nH][nH]c1=O	-9.3%	-6.0%	-15.8%	-26.3	-4.1	29.5%
O=c1c(F)cn(C2CCCO2)c(=O)n1Cc1ccc(Cl)cc1 (stereo not given)	7.1%	0.2%	-16.8%	6.9	1.0	9.3%
Cc1ccc(C(=O)/C=C\C(=O)c2ccc(C)cc2)cc1	1.58µM*	-10.0%	-19.0%	4.8	0.0	-5.3%
COc1cccc(-c2nc(SC(C(C)=O)C(=O)N(C)C)c3c(=O)n(C)c(=O)n(C)c3n2)c1 (stereo not given)	10.9%[59 µM]	3.7%	-17.2%	.	.	10.9%[57 µM]
COc1ccc(NC(C)=O)cc1S(=O)(=O)Nc1ccccc1C(=O)NCCc1ccccc1	3.1%	-25.4%	-3.3%	2.8	-10.5	9.3%
Cc1ccc(NC(=O)CSc2nccn2Cc2ccc3c(c2)OCO3)c(C)c1	?	?	?	.	.	8.3%[57 µM]
O=C(CCCn1cc([N+](=O)[O-])cn1)NC1CCCCCC1	6.8%	1.6%	-10.3%	10.2	-8.7	27.0%
O=C(C1CCC(Cn2c(=O)c3sccc3n(Cc3ccccc3)c2=O)CC1)N1CCCCC1 (stereo not given)	14.3%[59 µM]	-10.3%	-35.7%	.	.	-9.8%

High-throughput results deposited in PubChem BioAssay by National Center for Advancing Translational Sciences (NCATS).
